This is part of a sample that, as a whole, favours compounds with a hit. Of some 83,000 tested, about 20% had one in any assay.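 Treatment: one concentration, 48 hours, 96-well format. Scoring: percent growth, with anything below 10 considered active.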 A number with no mark means an inactive call. The source made the active and inactive calls.
Columns and labels:
Experiment in all cases: NCI-60 one-dose screen, 48 h (100 = growth as untreated, 0 = no growth, -100 = all killed)
Conditions in all cases: 10 µM unless noted
NCI-H23 lung = system: NCI-H23 lung
NCI-H226 lung = system: NCI-H226 lung
NCI-H322M lung = system: NCI-H322M lung
HOP-62 NSCLC = system: HOP-62 NSCLC
NCI-H460 lung = system: NCI-H460 lung
NCI-H522 lung = system: NCI-H522 lung
A549/ATCC NSCLC = system: A549/ATCC NSCLC
786-0 renal = system: 786-0 renal
COLO 205 colon = system: COLO 205 colon
DU-145 prostate = system: DU-145 prostate
K-562 leukemia = system: K-562 leukemia
MALME-3M melanoma = system: MALME-3M melanoma
MDA-MB-231 breast = system: MDA-MB-231 breast
RXF 393 renal = system: RXF 393 renal
SF-268 CNS = system: SF-268 CNS
SF-295 CNS = system: SF-295 CNS
SF-539 CNS = system: SF-539 CNS
UACC-257 melanoma = system: UACC-257 melanoma
M14 melanoma = system: M14 melanoma

Row | SMILES | growth (NCI-H23 lung) | growth (NCI-H226 lung) | growth (NCI-H322M lung) | growth (HOP-62 NSCLC) | growth (NCI-H460 lung) | growth (NCI-H522 lung) | growth (A549/ATCC NSCLC) | growth (786-0 renal) | growth (COLO 205 colon) | growth (DU-145 prostate) | growth (K-562 leukemia) | growth (MALME-3M melanoma) | growth (MDA-MB-231 breast) | growth (RXF 393 renal) | growth (SF-268 CNS) | growth (SF-295 CNS) | growth (SF-539 CNS) | growth (UACC-257 melanoma) | growth (M14 melanoma)
1 | OC(CCCCCCCCC(O)CN1CCc2ccccc2C1)CN1CCc2ccccc2C1 (stereo not drawn) | 101% | 99.9% | 87.5% | 103% | 108% | 105% | 101% | 94.7% | 101% | 108% | 97.3% | 97.5% | 98% | 110% | 102% | 83.2% | 101% | 98.5% | 109%
2 | COc1cc(C)c(Cl)cc1C1=NN(c2ccc(S(N)(=O)=O)cc2)C(/C=C/c2ccccc2)C1 (stereo not drawn) | 50.5% | 31.9% | 107% | 59.7% | 26.8% | 27% | 34% | 63.4% | 38.3% | 82.6% | 23.1% | 85.6% | 88.4% | 58% | 70.2% | 63.7% | 103% | 83.4% | 72.2%
3 | N/C(=N\OC(=O)c1ccccc1)C(C(=O)NOC(=O)c1ccccc1)C1CCCCC1 (stereo not drawn) | 49.3% | 100% | 84.7% | -7% (active) | 34.5% | -46.9% (active) | 1.51% (active) | 76% | 77.3% | 57.7% | 2.85% (active) | 85.3% | 81.8% | 82.1% | 31.9% | 41.6% | 75.1% | 92.2% | 75.2%
4 | O=C(Nc1ccc(Cl)cc1)c1cc(-c2ccc(Cl)cc2)c2sc(=O)[nH]c2n1 | 2.31% (active) | 0.841% (active) | 6.21% (active) | -19% (active) | -5.14% (active) | -26.3% (active) | 1.59% (active) | 6.31% (active) | -52.1% (active) | 16.5% | -12.8% (active) | -13.8% (active) | -30.9% (active) | -3.38% (active) | 14.1% | -12.5% (active) | 7.84% (active) | -24.9% (active) | 8.92% (active)
5 | CS(=O)(=O)c1ccc(C(=O)N/N=C/c2cccc3ccccc23)cc1 | 89.6% | 83.7% | 93.9% | 74.9% | 66.8% | 4.48% (active) | 41.3% | 90.9% | 85.7% | 88.8% | 27.8% | 69.7% | 97.1% | 99.3% | 85.7% | 76% | 89.3% | 41.1% | 66.8%
6 | CC(C)(C)c1ccc(OC(=O)Nc2ccccc2)cc1 | 103% | 106% | 94.4% | 111% | 111% | 100% | 99.3% | 83.8% | 119% | 107% | 88% | 96.6% | 109% | 118% | 96% | 103% | 90.5% | 99.5% | 96.5%
7 | CC1=C(O)C(=O)CC1 | 96.3% | 100% | 103% | 120% | 109% | 115% | 88.8% | 105% | 116% | 112% | 106% | 104% | 108% | 102% | 110% | 94.9% | 111% | 97.4% | 105%
8 | CN(C)c1ccc(/C=C\c2cccc[n+]2C)cc1 | 46.6% | 67.7% | 102% | 48% | 69.5% | 30.5% | 20.8% | 69.3% | -35.6% (active) | 70.1% | 21% | 57.4% | 73.4% | 86.6% | 26.7% | 19% | 58.9% | 31.7% | 69.6%
9 | O=C(Nc1ccc([N+](=O)[O-])cc1)c1cc2ccccc2cc1O | -35.7% (active) | 1.68% (active) | 3.46% (active) | 13% | -33% (active) | -31.5% (active) | -6.53% (active) | -24.2% (active) | 67.8% | 103% | 0.836% (active) | -21.5% (active) | -35.5% (active) | -10.4% (active) | 92.5% | -20.6% (active) | 2.51% (active) | -33.3% (active) | -11.4% (active)
10 | COc1cc(C2CC(c3ccccc3)=NN2C=O)ccc1Oc1nc2c(c(=O)n(C)c(=O)n2C)n1C (stereo not drawn) | 79% | 79% | 55.4% | 102% | 91.3% | 91.7% | 61.5% | 98.1% | 105% | 59% | 74.3% | 77.9% | 71.9% | 90.9% | 56.3% | 62.2% | 117% | -27.3% (active) | 69.9%
11 | COc1ccccc1/C=N\Nc1ccc([N+](=O)[O-])cn1 | 101% | 98.7% | 107% | 106% | 123% | 101% | 105% | 105% | 102% | 114% | 112% | 117% | 103% | 115% | 105% | 96.3% | 98.7% | 108% | 94.4%
12 | CCN(CC)C(=O)O/N=C(/C)c1ccccc1 | 95.1% | 114% | 102% | 110% | 110% | 92.1% | 96.1% | 96.6% | 115% | 100% | 102% | 130% | 91% | 102% | 104% | 105% | 88.1% | 105% | 101%
13 | COc1cc(/C=N/NC(=O)Cn2c(-c3ccc(C)o3)nc3ccccc32)ccc1OCc1ccccc1 | 91.1% | 84.4% | 85.7% | 89.8% | 91.5% | 73.6% | 72.9% | 99% | 102% | 105% | 65.5% | 115% | 78.7% | 85.6% | 76.1% | 91.7% | 103% | 89.5% | 85.2%
14 | O=C(/C=C/c1ccccc1Br)c1cccc(OCCCCOc2cccc(C(=O)/C=C/c3ccccc3Br)c2)c1 | 89.3% | 89.9% | 98.8% | 103% | 95.5% | 90.7% | 87.7% | 104% | 103% | 104% | 94.6% | 99.6% | 104% | 96.9% | 101% | 95.5% | 102% | 94.1% | 88%
15 | Cc1cccc(/C=N/n2c(-c3ccc(Cl)cc3)nc3c(Br)cc(Br)cc3c2=O)c1 | 29.2% | 37.9% | 53.8% | 33.8% | 29.1% | 38.1% | 31.4% | 51.9% | 46.8% | 66.2% | 65.7% | 70% | 44.9% | 61.3% | 69.9% | 35.4% | 70% | 76.3% | 60.4%
16 | CN1C(=O)N(C)C2C1NN=c1s/c(=C\c3ccsc3)c(=O)n12 (stereo not drawn) | 59.4% | 46.1% | 65.1% | 46.8% | 18.2% | 26.4% | 42.2% | 47.6% | 41.1% | 74.9% | 13.5% | 54.3% | 66.8% | 51.6% | 64.4% | 25% | 40.2% | 60.9% | 22.7%
17 | COc1ccccc1-[n+]1cc(-c2ccc(-c3ccccc3)cc2)n2c1CCCCC2 | 2.82% (active) | 21.8% | 20% | 12.6% | 7.28% (active) | -12% (active) | 10.3% | 18.5% | -7.92% (active) | 20.7% | 10.5% | 0.879% (active) | 19.1% | 15.2% | 21.2% | -1.81% (active) | 18.2% | -22.9% (active) | 11.1%

— PubChem BioAssay (NCI)
